The values that follow come from ChEMBL document CHEMBL4513216, “Probing the Open Global Health Chemical Diversity Library for Multistage-Active Starting Points for Next-Generation Antimalarials” (ACS Infect Dis, 2020).

Out of some 69,000 compounds screened, about 8,600 (12%) showed an effect of 50% or more. Only a selection was taken, and strong results are over-represented in it overall.

The test system of the experiment is Plasmodium berghei. The experiment can be described thus: Screen against P. berghei liver stage (PbLuc), transformed with Luciferase, at 10uM. Conditions: tested at 10 uM. The class given is functional, HepG2.
For `CN(C)Cc1nc(C(=O)N2CCCC(COc3ccc(F)cc3)C2)cs1` (stereo unspecified), the INHIBITION is recorded as 15.7%.
The value for `NC(=O)c1ccc(N2CCCCC2)c(NC(=O)c2ccc(Br)cc2)c1` was 39.5%; that for `Cc1noc(C)c1CN1CCc2c(CNc3nccs3)n[nH]c2C1` was 46.6%; that for `Cc1ccc(-c2cc(-c3c(C)nn(CCO)c3C)c(C#N)c(N)n2)cc1` was 14.1%.
With `Cc1ccc(Nc2nccc(C3CN(CC(N)=O)C3)n2)nc1`, the INHIBITION stood at 46.6%.
The value for `CC(C)=CCCC1(C)CCC(=O)N(CCc2csc(N)n2)C1` (stereo unspecified) was 39.3%; that for `Fc1cccc(Cl)c1CN1CCC(c2n[nH]c3ncccc23)CC1` was 24.4%; that for `CC(C)CN1CCn2c(COCc3cccnc3)nnc2C1` was -29.3%.
Turning to `Cc1ccc(CN2CCc3c(CN4CCCC4)n[nH]c3C2)s1`, the INHIBITION is 26.5%.
The value for `CCc1noc(C2CC(=O)N(CCN(C)C)C2)n1` (stereo unspecified) was 35.1%.
The same measure for `Cc1noc(C)c1CN1CCN(C(=O)C(C(C)C)n2cncn2)CC1` (stereo unspecified): 7.44%.
For the compound `Cc1c(NC(=O)CN(C)S(C)(=O)=O)cccc1OC1CCCC1`, the INHIBITION turned out to be -28.2%.
The same measure for `O=S(=O)(c1cccnc1)N1CCN(CCn2ccnc2)CC1`: -0.113%; for `Cc1occc1C(=O)N1CCCC2(CCN(c3ccsc3)C2=O)C1` (stereo unspecified): 56.7%.
The value for `O=C(C1SCCc2ccccc21)N1CCC(O)CC1` (stereo unspecified) was 50.8%.
Turning to `Cc1nc(C)n(CCCNC(=O)C(C)n2ccnc2C(C)C)n1` (stereo unspecified), the INHIBITION was -129%.
With `CCCn1c(C)c(CC(=O)NCCC(N)=O)c2c1CC(C)(C)CC2=O`, the INHIBITION turned out to be 69.6%.
As for `CN(C)c1cc(C(=O)NCCc2nnc(-c3ccco3)[nH]2)ccn1`, the INHIBITION was determined as 17.4%.
The same measure for `CCOCC(=O)NCCCn1ccnc1-c1ccccc1`: 16.5%; for `COCCn1nc(C(=O)N2CCN(C)CC2C)ccc1=O` (stereo unspecified): 58.7%; for `CN(C)CCN1C(=O)CCC12CCN(Cc1cccs1)CC2`: 29.7%.
The same measure for `Cc1ncccc1C(=O)NCc1ccccc1CN(C)Cc1ccco1`: 67.3%.
The same measure for `O=C(NCCOc1ncc(Cl)cc1Cl)c1ccoc1`: 24.6%; for `CN(Cc1ccccc1)CC(O)Cn1cnc2ccc(Br)cc2c1=O` (stereo unspecified): 14.92%; for `CCSCCNC(=O)Nc1cc(C(=O)N2CCOCC2)ccc1Cl`: 36.9%.
`Cc1noc(C)c1-c1ccnc(C2CCN(S(=O)(=O)N(C)C)CC2)c1`: the INHIBITION is recorded as 35.2%.
In the case of `CN1CCN(c2ccccc2CNC(=O)Cc2cccc(F)c2)CC1`, the INHIBITION is on record as 30.3%.
The same measure for `O=C1CC[C@@H](C(=O)N2CCc3[nH]nc(COc4cccc(Cl)c4)c3C2)N1`: 52.6%.
The same measure for `Nc1nc2c(c(NC3CCCC3)n1)CCN(C(=O)C1CCOC1)CC2` (stereo unspecified): 97.2%.
The value for `NC(=O)N1CCCN(C2CCCCc3ccccc32)CC1` (stereo unspecified) was 13.7%; that for `Cc1nc(-c2ccsc2)ccc1C(=O)N(C)CC(F)(F)F` was -4.12%; that for `O=C(c1ccc(=O)[nH]n1)N1CCC(CN2CCOCC2)CC1` was -40.5%.
Take `N#Cc1cccc(CN2CC[C@@H]3CN(c4ncccn4)CCO[C@@H]3C2)c1`: the INHIBITION worked out at 56.4%.
The same measure for `COc1ccc2[nH]c(=O)c(CN(C)CCN3CCCC3)cc2c1`: 63.9%.
The value for `Cc1ccc(CN(C(=O)NCC2CCS(=O)(=O)C2)C2CC2)o1` (stereo unspecified) was -39.2%; that for `CS(=O)(=O)NCc1nnc2n1CCN(Cc1cccs1)CC2` was 34.6%.
As for `O=C(c1ccccc1)N1CCO[C@@H]2CN(Cc3ccc[nH]3)C[C@@H]2C1`, the INHIBITION is 35.8%.
Consider `Cc1nccc(CNc2cc(N3CCCC3CO)ncn2)n1` (stereo unspecified), for which the INHIBITION is -0.219%.
The same measure for `CNc1cncc(C2CCN(C(=O)c3coc(C)n3)CC2)n1`: 58%; for `CNCC(=O)N1CCC(c2cccc(Oc3ccccc3)n2)CC1`: 29.5%.
The value for `CN(C)c1cc(C2CCN(C(=O)c3cnn(C)c3)CC2)ccn1` was 26.4%; that for `COc1ccccc1CN1C[C@@H]2CN(Cc3cccnc3)CCO[C@@H]2C1` was 20.1%; that for `Cc1ccc(OCC2CCCN(c3cc(C(N)=O)ccn3)C2)cc1` (stereo unspecified) was 26.5%.
The same measure for `CC1CCCN(C(=O)c2occc2COc2cccc(C#N)c2)C1` (stereo unspecified): 35.1%; for `CN(C)C(=O)c1n[nH]c2c1CN(Cc1nccs1)CC2`: 88%.
For `CCn1nc(C)c(-c2cncn2Cc2ccccc2CN(C)C)c1C`, the INHIBITION is 34.1%.
The value for `Cc1cc(-c2cnc(C3CC3)nc2CN(C)C(=O)c2ccccn2)on1` was -25%; that for `O=C(c1cc2c(Cl)cccc2[nH]1)N1CCN(CCc2ccccn2)CC1` was 56.3%; that for `Cc1cnc(N2CC[C@@H](N3CCOCC3)[C@@H]2Cc2ccncc2)nc1` was 33.4%.
Regarding `COc1ccc2c(c1)OCC(Cc1ccnc(N)n1)C2` (stereo unspecified), the INHIBITION stood at 11%.
Turning to `CCc1nnc2n1CCN(Cc1ncc(-c3ccccc3)o1)C2`, the INHIBITION is 9.665%.
With `O=c1cc(N2CCNCC2)cnn1CCc1ccc(F)cc1`, the INHIBITION was 32.8%.
The same measure for `NC(=O)C1CCCN(Cc2ccc(C(=O)Nc3cnns3)cc2)C1` (stereo unspecified): 40.15%; for `CC(CS(C)(=O)=O)N(C(=O)CCc1cccc(F)c1)C1CC1` (stereo unspecified): -35%.
The same measure for `CCn1cc(CN2CCCN(C(=O)c3sc(C)nc3C)CC2)cn1`: 7.08%.
As for `CN(Cc1ccsc1)C(=O)c1nc(N2CCCC2)ncc1Cl`, the INHIBITION stood at -0.232%.
